Experiment [1] concerns the target Lysosomal acid glucosylceramidase (Homo sapiens) (UniProt P04062). As to the kind of experiment: Glucocerebrosidase-p2 (AID 348; in the data active means potency below about 10 µM; further: potency means the concentration at half of the fitted maximal effect). Particulars: purified GBA, blue fluorogenic substrate, 40 min. In outline: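 Normal human glucocerebrosidase (0.2 nM) with blue fluorogenic substrate (80 uM final) in citrate/phosphate pH 5.9 with 10mM sodium taurocholate, 0.01% tween-20; 40 min RT, NaOH/glycine stop; fluorescence Ex 365/Em 440; AC50 from a titration from 0.6 nM upwards.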

A short description of experiment [2]: AP1 Signaling Pathway (AID 357; active means well fitted curve in either direction with a large enough effect, not every such curve was filed as active;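 further: ME-180 reporter cells stimulated with EGF at its EC50 level; on the % scale 0 is the no-effect control and ±100 the full control effect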). Particulars: ME-180 AP-1-bla reporter, EGF-induced, beta-lactamase ratio, 5 h; at 7.69 µM (top of the series) unless noted. In outline:
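Beta-lactamase reporter under AP-1 response element, ME-180 background. Stimulus: EC50 EGF. Compound exposure 5 h, 37 °C. Detection: CCF4, 2.5 h RT, 460/530 nm. Values: AC50 from titration.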

Experiment [3] is described as follows: NFAT Signaling Pathway (AID 444; active means well fitted curve in either direction with a large enough effect, not every such curve was filed as active;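 further: carbachol stimulus at about its EC50 of 1 µM final; on the % scale 0 is the no-effect control and ±100 the full control effect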). As to conditions: Jurkat NFAT-bla M1, carbachol, beta-lactamase ratio, 5 h; at 7.69 µM (top of the series) unless noted. In outline: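 Jurkat cells carrying an NFAT-driven β-lactamase reporter and co-transfected muscarinic M1 receptor were treated with compound plus carbachol (1 uM final, an EC50 level) for 5 h at 37 °C. CCF4 loading followed for 1 h at RT; 460/530 nm ratio gave %activity.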

The nature of experiment [4]: Stat Signaling Pathway (AID 446; active means well fitted curve in either direction with a large enough effect, not every such curve was filed as active;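 further: ME-180 cervical cancer cells given 40 pM IL-6 alongside compound; SIE-controlled beta-lactamase reporter measured as 460/530 nm FRET emission ratio; on the % scale 0 is the no-effect control and ±100 the full control effect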). As to conditions: ME-180 (cervical carcinoma) SIE beta-lactamase reporter, IL-6 stimulated, 5 h; at 7.69 µM (top of the series) unless noted. The gist of the method: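 Compound effects on IL-6-induced STAT reporter activity were measured in ME-180 cells. After overnight culture, cells were co-treated with 40 pM IL-6 for 5 hrs before beta-lactamase substrate loading at room temperature.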

Experiment [5] deals with Glucocorticoid receptor (Homo sapiens) (UniProt P04150). Description: GR-GFP Redistribution (AID 450;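 active means compounds whose dose series gives a full or clear partial fitted curve of increased nuclear translocation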; further: potency means the concentration at half of the fitted maximal effect). Particulars: U2OS GR-GFP nuclear translocation, laser cytometry, 2 h.
Sequence of Glucocorticoid receptor (Homo sapiens) (P04150 whole entry, looked up): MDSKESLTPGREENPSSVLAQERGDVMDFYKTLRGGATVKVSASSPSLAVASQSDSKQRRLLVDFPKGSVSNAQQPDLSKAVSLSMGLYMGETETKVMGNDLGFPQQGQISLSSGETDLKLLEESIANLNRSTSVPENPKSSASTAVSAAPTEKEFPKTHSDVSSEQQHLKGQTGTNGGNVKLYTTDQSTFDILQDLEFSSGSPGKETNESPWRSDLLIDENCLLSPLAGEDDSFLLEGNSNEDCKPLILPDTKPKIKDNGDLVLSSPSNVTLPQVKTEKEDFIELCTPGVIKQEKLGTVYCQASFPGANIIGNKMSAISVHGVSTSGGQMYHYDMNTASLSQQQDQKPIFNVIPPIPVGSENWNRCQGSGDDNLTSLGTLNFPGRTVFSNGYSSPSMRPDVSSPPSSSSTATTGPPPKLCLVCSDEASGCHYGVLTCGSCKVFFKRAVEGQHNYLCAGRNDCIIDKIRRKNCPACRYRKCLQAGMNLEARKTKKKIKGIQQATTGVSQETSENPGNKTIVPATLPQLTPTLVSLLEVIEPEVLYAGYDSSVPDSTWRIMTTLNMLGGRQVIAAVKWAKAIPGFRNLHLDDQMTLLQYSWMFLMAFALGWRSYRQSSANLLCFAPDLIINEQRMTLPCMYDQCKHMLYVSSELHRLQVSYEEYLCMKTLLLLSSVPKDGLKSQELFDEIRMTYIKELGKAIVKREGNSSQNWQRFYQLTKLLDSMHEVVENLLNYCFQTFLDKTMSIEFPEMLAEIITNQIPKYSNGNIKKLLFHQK
Experiment [6] has the same target. As to the kind of experiment: GR-EFC Redistribution (AID 451; calls by dose curve; further: potency means the concentration at half of the fitted maximal effect). Particulars: CHO-K1 GR-EFC translocation, beta-gal luminescence, 2 h. The gist of the method:
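CHO-K1 cells stably expressing nuclear-localized β-gal enzyme acceptor and GR fused C-terminally to the enzyme donor fragment; ligand-driven nuclear translocation restores β-gal by complementation. Compounds titrated up to 46 uM final, 2 h at 37 °C; luminescence read.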

The target of experiment [7] is Mitogen-activated protein kinase 10 (Mus musculus) (UniProt Q61831). As to the kind of experiment: JNK3 AlphaScreen Assay (AID 530; active means well fitted curve in either direction with a large enough effect, not every such curve was filed as active;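 further: kinase came from lysate of stimulated human HepG2 cells; signal reports phosphorylation of biotinylated GST-cJun 1-79 at Ser73 with 10 µM ATP; on the % scale 0 is the no-effect control and ±100 the full control effect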). Particulars: JNK3 lysate, c-Jun phosphorylation; series mostly up to 57.1 µM. The gist of the method:
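Phosphorylation of biotinylated GST-cJun(1-79) at Ser73 is measured by AlphaScreen proximity luminescence. Enzyme is JNK3 in HepG2 lysates activated with interleukin-1beta and tumor necrosis factor alpha; ATP is 10 uM final.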
In general terms: Bead proximity is the source of the signal in Alpha formats.

Experiment [8] addresses 3',5'-cyclic-AMP phosphodiesterase 4B (Homo sapiens) (UniProt Q07343). As to the kind of experiment: qHTS Assay for Inhibitors of PDE-IV (AID 607; active means well fitted activation curve with a large enough effect in the main read-out, with a control signal flat, not every such curve was filed as active; further: % of control where 0% means no effect). Particulars: HEK293 ACTOne CNG channel cells, membrane potential fluorescence; series mostly up to 22.9 µM. In outline:
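ACTOne HEK293 cells carry a modified cAMP-gated CNG channel and express endogenous PDE4; plated 1000 cells/well, compounds up to 22.9 uM final. Membrane-potential dye fluorescence (ex 535/em 590) was read; parental cells received 10 uM forskolin + 100 uM RO 20-1724.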
On the technique in general: qHTS replaces the single test concentration by a dilution series.

For experiment [9], the target named is Cytochrome P450 3A4 (Homo sapiens) (UniProt P08684). Description: qHTS Assay for Activators of Cytochrome P450 3A4 (AID 885). Further: nearly all actives have a fitted effect of over 65% in size. As to conditions: recombinant CYP3A4, Luciferin-PPXE luminescence, 60 min; series mostly up to 57.1 µM. In outline:
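CYP3A4 activity: Luciferin-PPXE O-dealkylation, 25uM substrate, 200mM KPO4, RT throughout. Read-out is luciferase luminescence; higher values reflect activation.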

Experiment [10] deals with Dual specificity protein kinase CLK4 (Homo sapiens) (UniProt Q9HAZ1). Description: qHTS Assay for Inhibitors of CDC-like Kinase 4 (Kinase-Glo Assay) (AID 1770). Further: nearly all actives have a fitted effect of over 65% in size. Further: potency means the concentration at half of the fitted maximal effect. Particulars: recombinant Clk4, Kinase-Glo ATP depletion luminescence; series mostly up to 66.7 µM. In outline: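 Inhibition was judged from remaining ATP, measured by Ultra-Glo luciferase bioluminescence after Clk4 (25 nM) had acted on RS peptide at 1 uM ATP for 4.5 hours, room temperature.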

Experiment [11] shares this target. Description: qHTS Assay for Inhibitors of CDC-like Kinase 4 (ADP-FP Assay) (AID 1795). Further: nearly all actives have a fitted effect of over 60% in size. Further: potency means the concentration at half of the fitted maximal effect. As to conditions: Transcreener ADP fluorescence polarization; series mostly up to 50 µM. The gist of the method:
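Inhibition of ADP formation by 6.25 nM Clk4 is measured using 1 uM ATP and 100 uM RS repeat peptide over one hour. Produced ADP displaces a fluorescent tracer from antibody, lowering polarization.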

In experiment [12] the target is Ubiquitin carboxyl-terminal hydrolase 1 (Homo sapiens) (UniProt O94782). Description: Inhibitors of USP1/UAF1: Pilot qHTS (AID 504865).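 Further: rhodamine fluorescence freed from ubiquitin-rhodamine substrate followed over time; top concentration of the series differs between compounds; on the % scale 0 is the no-effect control and ±100 the full control effect; nearly all actives have a fitted effect of over 35% in size.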 As to conditions: purified USP1/UAF1, Ub-rhodamine cleavage fluorescence; series mostly up to 54.9 µM. The gist of the method: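 Kinetic fluorescence assay: 1nM USP1/UAF1, 15 min compound preincubation, then 150nM Ub-Rho; 480/540 nm.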

A short description of experiment [13]: Primary qHTS for small molecule stabilizers of the endoplasmic reticulum resident proteome: Secreted ER Calcium Modulated Protein (SERCaMP) assay (AID 1508630). Further: on the % scale 0 is the no-effect control and ±100 the full control effect. As to conditions: SH-SY5Y GLuc-SERCaMP (Gaussia luciferase released on ER calcium loss) secretion, thapsigargin, luminescence; series mostly up to 38.4 µM. In outline:
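The SH-SY5Y reporter protocol was run at 3 concentrations up to 38.3 uM (primary) or 11 concentrations (follow-up): 16 h compound, 100 nM thapsigargin for 4 h, then extracellular luciferase luminescence.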

Experiment [14] concerns the target Rap guanine nucleotide exchange factor 3 (Homo sapiens) (UniProt O95398). As to the kind of experiment: Confirmatory qHTS for antagonist of cAMP-regulated guanine nucleotide exchange factor 3 (EPAC1) (AID 1645880). Further: nearly all actives have a fitted effect of over 55% in size. Further: potency means the concentration at half of the fitted maximal effect.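 On activity, negative = inhibition: plate controls were DMSO only for no effect and full effect of the ATA control for full effect.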 As to conditions: EPAC1 Rap1B-BODIPY-GDP exchange, fluorescence; series mostly up to 115 µM. The gist of the method: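 Released BODIPY-GDP fluoresces less than Rap1-bound BODIPY-GDP; the signal is followed at 480/540 nm at 5-min intervals over 30 min, after 5 min at room temperature. Reactions contain 100 nM EPAC1, 250 nM RAP1B-BODIPY-GDP and 50 uM GDP; results are normalized to ATA and DMSO.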

Experiment [15] deals with Rap guanine nucleotide exchange factor 4 (Homo sapiens) (UniProt Q8WZA2). Description: Confirmatory qHTS for antagonist of cAMP-regulated guanine nucleotide exchange factor 4 (EPAC2) (AID 1645885). Further: nearly all actives have a fitted effect of over 25% in size. Further: potency means the concentration at half of the fitted maximal effect. Particulars: EPAC2 Rap1B-BODIPY-GDP exchange fluorescence, biochemical; series mostly up to 114 µM.
Sequence of Rap guanine nucleotide exchange factor 4 (Homo sapiens) (Q8WZA2 whole entry, looked up): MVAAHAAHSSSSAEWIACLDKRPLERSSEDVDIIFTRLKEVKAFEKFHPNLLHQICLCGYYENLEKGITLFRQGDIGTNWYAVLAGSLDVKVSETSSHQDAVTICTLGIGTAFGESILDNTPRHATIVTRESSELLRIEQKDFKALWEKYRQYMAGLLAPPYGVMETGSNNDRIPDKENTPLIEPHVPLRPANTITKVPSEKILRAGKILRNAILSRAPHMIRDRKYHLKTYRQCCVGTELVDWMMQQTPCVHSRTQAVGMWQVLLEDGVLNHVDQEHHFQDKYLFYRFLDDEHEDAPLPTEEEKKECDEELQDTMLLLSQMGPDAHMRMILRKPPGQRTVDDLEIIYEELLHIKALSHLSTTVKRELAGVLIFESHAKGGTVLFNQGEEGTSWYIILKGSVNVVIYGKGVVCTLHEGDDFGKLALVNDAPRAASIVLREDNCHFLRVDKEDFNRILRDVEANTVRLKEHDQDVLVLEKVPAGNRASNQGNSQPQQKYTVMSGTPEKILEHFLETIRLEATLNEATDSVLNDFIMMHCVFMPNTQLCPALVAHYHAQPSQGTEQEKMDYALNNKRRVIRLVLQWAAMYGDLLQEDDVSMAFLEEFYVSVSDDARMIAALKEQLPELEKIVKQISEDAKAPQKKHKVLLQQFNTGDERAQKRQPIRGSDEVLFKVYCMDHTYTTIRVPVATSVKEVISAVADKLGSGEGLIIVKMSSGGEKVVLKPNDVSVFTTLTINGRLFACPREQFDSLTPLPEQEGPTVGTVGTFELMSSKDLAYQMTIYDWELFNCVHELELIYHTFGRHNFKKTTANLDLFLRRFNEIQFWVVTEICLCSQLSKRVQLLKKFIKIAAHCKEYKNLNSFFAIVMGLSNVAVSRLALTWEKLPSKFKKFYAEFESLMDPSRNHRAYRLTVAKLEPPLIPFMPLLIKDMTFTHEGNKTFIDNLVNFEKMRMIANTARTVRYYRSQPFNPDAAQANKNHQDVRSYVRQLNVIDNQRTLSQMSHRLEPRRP
The target of experiment [16] is Cytochrome P450 1A2 (Homo sapiens) (UniProt P05177). As to the kind of experiment: p450-cyp1a2 (AID 410; calls by dose curve; further: potency means the concentration at half of the fitted maximal effect;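 on activity change, negative = inhibition: -100% = full effect of reference inhibitor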). As to conditions: recombinant CYP1A2, luciferin-ME demethylation, luminescence; series mostly up to 57 µM. The gist of the method:
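O-Demethylation of luciferin 6' methyl ether by human CYP1A2 is monitored as luciferase luminescence. Substrate sits at Km (100uM); enzyme is 20nM. Values are scaled to 57 uM furafylline as maximal inhibition.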

Experiment [17] addresses Rap guanine nucleotide exchange factor 3 (Homo sapiens) (UniProt O95398). As to the kind of experiment: Confirmatory qHTS for agonist of cAMP-regulated guanine nucleotide exchange factor 3 (EPAC1) (AID 1645881).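 Further: EPAC1 catalysed release of BODIPY-GDP from Rap1B seen as fluorescence loss; 100% = effect of cAMP agonist control; nearly all actives have a fitted effect of over 75% in size.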 As to conditions: EPAC1 Rap1B BODIPY-GDP exchange fluorescence; series mostly up to 154 µM.
Experiment [18] addresses Rap guanine nucleotide exchange factor 4 (Homo sapiens) (UniProt Q8WZA2). As to the kind of experiment: Confirmatory qHTS for agonist of cAMP-regulated guanine nucleotide exchange factor 4 (EPAC2) (AID 1645884).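 Further: nucleotide exchange releases bodipy-GDP from Rap1 and this lowers its fluorescence; on the % scale 0 is the no-effect control and ±100 the full control effect; nearly all actives have a fitted effect of over 65% in size.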 Particulars: EPAC2 GEF activity, Rap1B-BODIPY-GDP fluorescence; series mostly up to 154 µM.
Experiment [19] deals with Cytochrome P450 3A4 (Homo sapiens) (UniProt P08684). Description: qHTS Assay for Inhibitors and Substrates of Cytochrome P450 3A4 (AID 884). Further: potency means the concentration at half of the fitted maximal effect; nearly all actives have a fitted effect of over 50% in size. Particulars: recombinant CYP3A4, Luciferin-PPXE luminescence; series mostly up to 57.1 µM. In outline: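 Luminescent readout of luciferin produced by CYP3A4 (20 nM) dealkylation of Luciferin-PPXE, 25 uM (its KM). NADPH-driven reaction ran 60 min at RT after 10 min compound preincubation; data scaled to 57 uM ketoconazole as 100% inhibition.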
Sequence of Cytochrome P450 3A4 (Homo sapiens) (P08684 whole entry, looked up): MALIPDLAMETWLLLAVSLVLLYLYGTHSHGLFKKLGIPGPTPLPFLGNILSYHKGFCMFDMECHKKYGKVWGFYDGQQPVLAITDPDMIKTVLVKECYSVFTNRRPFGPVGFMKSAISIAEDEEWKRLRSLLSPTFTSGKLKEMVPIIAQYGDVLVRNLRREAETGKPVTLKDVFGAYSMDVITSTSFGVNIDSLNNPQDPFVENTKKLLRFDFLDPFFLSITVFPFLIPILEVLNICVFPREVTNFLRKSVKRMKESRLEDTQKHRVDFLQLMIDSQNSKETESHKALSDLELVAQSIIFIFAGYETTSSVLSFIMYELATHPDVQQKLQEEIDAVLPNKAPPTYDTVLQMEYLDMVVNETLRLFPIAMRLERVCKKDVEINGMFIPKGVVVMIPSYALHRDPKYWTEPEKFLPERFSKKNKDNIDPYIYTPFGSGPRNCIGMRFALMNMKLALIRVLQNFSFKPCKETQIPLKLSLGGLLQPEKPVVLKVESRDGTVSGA

This is an account of results in PubChem BioAssay (NCATS).

A number with no mark means an inactive call. Records with an inconclusive call do not appear. Activity calls are given as the source filed them. Unless noted, the call rests on the fitted dose curve; in most records, active means well fitted curve in the direction sought with a large enough effect; inconclusive means small, poorly fitted or top-dose-only effect, or another doubt; inactive means no such curve, though single readings can be large; an effect the other way counts as inactive or inconclusive.

Sequence of Lysosomal acid glucosylceramidase (Homo sapiens) (P04062 whole entry, looked up): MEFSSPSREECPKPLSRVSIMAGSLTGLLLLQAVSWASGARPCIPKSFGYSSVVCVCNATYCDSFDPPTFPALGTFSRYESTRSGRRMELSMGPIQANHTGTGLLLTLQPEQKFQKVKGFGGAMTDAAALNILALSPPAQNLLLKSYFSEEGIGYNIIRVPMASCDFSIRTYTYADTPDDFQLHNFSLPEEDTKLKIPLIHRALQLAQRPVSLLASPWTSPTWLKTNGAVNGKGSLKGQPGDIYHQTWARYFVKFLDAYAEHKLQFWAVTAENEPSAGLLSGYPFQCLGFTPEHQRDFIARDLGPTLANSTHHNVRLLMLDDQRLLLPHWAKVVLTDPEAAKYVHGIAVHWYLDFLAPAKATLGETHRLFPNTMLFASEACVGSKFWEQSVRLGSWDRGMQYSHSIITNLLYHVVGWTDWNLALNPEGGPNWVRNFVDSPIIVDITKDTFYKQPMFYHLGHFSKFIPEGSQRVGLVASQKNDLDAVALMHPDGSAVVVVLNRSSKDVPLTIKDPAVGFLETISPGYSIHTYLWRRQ
Sequence of Cytochrome P450 1A2 (Homo sapiens) (P05177 whole entry, looked up): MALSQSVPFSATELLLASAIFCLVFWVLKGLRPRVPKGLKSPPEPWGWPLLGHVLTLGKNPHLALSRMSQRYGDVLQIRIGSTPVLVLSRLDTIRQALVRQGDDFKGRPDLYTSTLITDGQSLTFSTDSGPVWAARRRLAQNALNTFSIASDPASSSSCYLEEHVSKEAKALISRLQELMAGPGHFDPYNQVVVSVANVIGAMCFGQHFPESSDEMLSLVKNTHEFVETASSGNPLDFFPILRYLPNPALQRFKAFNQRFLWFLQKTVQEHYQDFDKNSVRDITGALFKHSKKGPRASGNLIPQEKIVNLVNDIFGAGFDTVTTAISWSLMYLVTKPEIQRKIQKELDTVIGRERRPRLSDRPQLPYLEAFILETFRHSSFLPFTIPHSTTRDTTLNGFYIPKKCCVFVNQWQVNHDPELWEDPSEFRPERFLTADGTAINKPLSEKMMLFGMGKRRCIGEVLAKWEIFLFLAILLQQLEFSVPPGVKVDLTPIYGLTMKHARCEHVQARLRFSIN
Sequence of 3',5'-cyclic-AMP phosphodiesterase 4B (Homo sapiens) (Q07343 whole entry, looked up): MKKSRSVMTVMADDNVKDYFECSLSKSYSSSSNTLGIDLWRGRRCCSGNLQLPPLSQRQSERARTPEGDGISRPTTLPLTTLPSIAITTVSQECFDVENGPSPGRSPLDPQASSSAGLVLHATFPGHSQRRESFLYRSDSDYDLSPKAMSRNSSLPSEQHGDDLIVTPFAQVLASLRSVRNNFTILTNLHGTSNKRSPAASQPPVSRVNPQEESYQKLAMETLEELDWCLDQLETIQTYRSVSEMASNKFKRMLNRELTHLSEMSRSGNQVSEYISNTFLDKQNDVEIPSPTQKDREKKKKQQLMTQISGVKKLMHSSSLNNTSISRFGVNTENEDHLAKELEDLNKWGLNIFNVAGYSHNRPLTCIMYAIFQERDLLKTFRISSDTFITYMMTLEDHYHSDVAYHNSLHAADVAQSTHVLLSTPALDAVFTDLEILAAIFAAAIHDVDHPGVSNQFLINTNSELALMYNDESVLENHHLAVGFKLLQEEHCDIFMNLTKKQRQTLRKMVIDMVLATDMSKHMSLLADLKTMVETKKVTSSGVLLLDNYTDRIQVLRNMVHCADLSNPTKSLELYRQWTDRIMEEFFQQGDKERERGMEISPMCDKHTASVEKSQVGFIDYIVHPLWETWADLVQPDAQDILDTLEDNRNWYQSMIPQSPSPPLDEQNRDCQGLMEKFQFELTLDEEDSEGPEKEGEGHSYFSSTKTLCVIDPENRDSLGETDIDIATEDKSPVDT
Sequence of Rap guanine nucleotide exchange factor 3 (Homo sapiens) (O95398 whole entry, looked up): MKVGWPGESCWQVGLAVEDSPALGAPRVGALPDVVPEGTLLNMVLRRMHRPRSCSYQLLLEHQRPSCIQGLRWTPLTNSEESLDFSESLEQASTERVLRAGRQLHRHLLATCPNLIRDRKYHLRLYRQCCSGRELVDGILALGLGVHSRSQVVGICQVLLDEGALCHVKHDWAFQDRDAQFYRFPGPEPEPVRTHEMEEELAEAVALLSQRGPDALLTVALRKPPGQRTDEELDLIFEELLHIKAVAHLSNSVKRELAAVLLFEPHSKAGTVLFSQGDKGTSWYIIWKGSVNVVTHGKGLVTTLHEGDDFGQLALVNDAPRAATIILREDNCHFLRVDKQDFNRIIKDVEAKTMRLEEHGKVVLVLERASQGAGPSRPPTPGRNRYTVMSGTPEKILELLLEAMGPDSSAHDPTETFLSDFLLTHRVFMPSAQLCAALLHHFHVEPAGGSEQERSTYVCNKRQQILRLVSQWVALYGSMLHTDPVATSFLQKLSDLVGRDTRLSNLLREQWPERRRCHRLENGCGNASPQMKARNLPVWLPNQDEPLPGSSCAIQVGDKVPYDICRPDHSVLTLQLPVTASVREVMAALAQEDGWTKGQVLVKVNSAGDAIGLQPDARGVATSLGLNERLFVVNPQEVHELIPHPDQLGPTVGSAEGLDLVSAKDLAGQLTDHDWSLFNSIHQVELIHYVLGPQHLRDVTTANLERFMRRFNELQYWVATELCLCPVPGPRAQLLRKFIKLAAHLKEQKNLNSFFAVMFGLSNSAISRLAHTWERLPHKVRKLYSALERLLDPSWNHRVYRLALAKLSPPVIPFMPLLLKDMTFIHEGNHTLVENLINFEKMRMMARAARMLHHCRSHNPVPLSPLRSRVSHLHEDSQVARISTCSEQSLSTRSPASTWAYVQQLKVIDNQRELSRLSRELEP

In the case of `Cn1cc(-c2nc3cnc(N4CCOCC4)nc3n(CCC#N)c2=O)c2ccccc21`, the figures for the Potency in [1], in experiment [5] and in [6] were more than 11.4 µM, more than 9.22 µM and more than 46 µM, respectively. Further, the activity change, negative = inhibition in experiment [2] was -11.7%; in [3], -7.6%. In addition, in [4], the activity, negative = inhibition is -5.04%. Further, the Potency entry in [7], in [8], in experiment [9], in experiment [10], in experiment [11] and in experiment [12] was “inactive” in each case. Moreover, the Potency entry in experiment [14] and in experiment [15] was “inactive” each time. Besides, the result in experiment [13] was inactive.
For the compound `COc1cccc(Nc2ncc3ncc(=O)n(Cc4cccs4)c3n2)c1`, the Potency in experiment [1] is more than 11.4 µM; in experiment [16], 1.58 µM (active); in experiment [5] it was more than 9.22 µM; in [6], more than 46 µM; in experiment [10], 0.708 µM (active); in experiment [11], 0.501 µM (active). For the same compound, the Potency entry in [7], in [12], in experiment [14], in experiment [17] and in [18] was “inactive” in each case. Besides, in experiment [13], the outcome was inactive.
Take `O=c1c(-c2cc(F)cc(F)c2)nc2cnc(N3CCOCC3)nc2n1-c1ccccc1`: the Potency in [1] is more than 11.4 µM; in [16], 5.01 µM (active); in experiment [5] it was more than 9.22 µM; in [6] it was more than 46 µM. The Potency entry in experiment [7], in experiment [8], in experiment [14] and in [15] was “inactive” in each case. Also, the result in experiment [13] was inactive.
Turning to `N#C/C(=C\c1ccc(O)c(O)c1)C(=O)OCCc1cccs1`, the results for the Potency in experiment [5], in experiment [6] and in [14] were more than 46 µM, more than 46 µM and 12.5 µM (active), respectively. Further, the Potency result in experiment [8], in experiment [9], in experiment [17] and in experiment [18] was “inactive” in each case. Also, the outcome in experiment [13] was inactive.
`COc1ccc(CNc2nc(-c3ccc4c(c3)OCO4)nc3ccccc23)c(OC)c1`: the Potency in experiment [1] is more than 11.4 µM; in [16] it was 3.98 µM (active); in experiment [5] it was more than 46 µM; in experiment [6], more than 46 µM; in experiment [19], 1.26 µM (active). In [2], the activity change, negative = inhibition was 0.828%. Moreover, in experiment [4], the activity, negative = inhibition is 2.14%. Also, the Potency entry in experiment [7], in experiment [8], in experiment [9], in [10], in experiment [11] and in experiment [12] was “inactive” in each case. For the same compound, the Potency result in experiment [17], in experiment [18] and in experiment [15] was “inactive” each time. The result in experiment [13] was inactive.
Regarding `Cn1c(=O)c(CCc2ccccc2)nc2cnc(Oc3ccccc3)nc21`, the Potency in experiment [1] was more than 11.4 µM; in experiment [6], more than 46 µM. For the same compound, the activity change, negative = inhibition in experiment [2] is -15.2%; in experiment [3], -7.88%. Besides, the activity, negative = inhibition in experiment [4] is -2.24%. For the same compound, the Potency entry in experiment [7], in experiment [8], in [14], in experiment [17], in experiment [18] and in [15] was “inactive” each time. Further, the outcome in [13] was inactive.
As to `COc1ccc(-c2nc3cnc(Nc4cccc(OC)c4)nc3n(Cc3cccs3)c2=O)cc1`, the Potency in experiment [1] was more than 11.4 µM; in experiment [5], more than 9.22 µM; in experiment [6] it was more than 46 µM; in experiment [15] it was 44.1 µM (active). In addition, the Potency entry in experiment [16], in experiment [7], in experiment [8], in experiment [9], in [10] and in experiment [11] was “inactive” throughout. The Potency entry in experiment [12], in [17] and in [18] was “inactive” throughout. Further, the result in [13] was inactive.
